{
  "source": "PubChem BioAssay AID581",
  "about": "(PCMD, 2007)",
  "note": "The campaign covered roughly 62,000 compounds. About 95 (0.2%) were called active.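 How the source made its calls: active means inhibition above 20% in each of the two mixture wells holding the compound; inactive means inhibition of 20% or less in either well.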 Shown is part of a subset that was picked to be rich in actives.",
  "data": [
    {"biological_target": "Cathepsin G (Homo sapiens) (UniProt P08311)", "sequence (P08311 21-244 limits assumed)": "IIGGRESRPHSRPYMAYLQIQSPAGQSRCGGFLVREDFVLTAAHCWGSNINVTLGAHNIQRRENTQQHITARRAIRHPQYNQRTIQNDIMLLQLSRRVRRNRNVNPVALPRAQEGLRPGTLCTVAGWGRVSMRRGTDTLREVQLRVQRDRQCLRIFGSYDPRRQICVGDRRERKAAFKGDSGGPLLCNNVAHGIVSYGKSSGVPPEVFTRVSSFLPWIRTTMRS", "test": "human cathepsin G inhibitors, primary screen, biochemical, pooled compound mixtures, AMC fluorescence (AID 581);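 further: 0% = enzyme control without mixture and 100% = blank lacking enzyme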", "details": "purified enzyme, AMC-tetrapeptide fluorescence, hits give high values, screened at 5 µM (by protocol)", "values": [
      {"smiles": "O=C(Cn1c(=O)sc2ccccc21)Nc1ccc2c(c1)OCCO2", "inhibition": "1.24% (inactive)"},
      {"smiles": "Cc1cccc(-n2c(Cc3cc(=O)[nH]c(=O)[nH]3)nnc2SC(C)C)c1", "inhibition": "10.3% (inactive)"},
      {"smiles": "COc1ccc(OC)c(NC(=O)CN2CCN(C(=O)c3ccco3)CC2)c1", "inhibition": "9.79% (inactive)"},
      {"smiles": "CC(=O)CCS(=O)(=O)c1ccc(C)c(C)c1", "inhibition": "-14.8% (inactive)"},
      {"smiles": "CCOc1ccc(CC(=O)Nc2ccc(S(=O)(=O)Nc3cc(C)on3)cc2)cc1OCC", "inhibition": "6.78% (inactive)"},
      {"smiles": "O=C(O)CN1C(=O)CC(Cc2ccccc2)C1=O", "note": "(stereo unspecified)", "inhibition": "-0.115% (inactive)"},
      {"smiles": "O=C(CSc1nnc(-c2cccs2)n1Cc1ccco1)c1ccc2c(c1)OCO2", "inhibition": "7.29% (inactive)"},
      {"smiles": "CCN(c1ccc2c(c1)OCO2)S(=O)(=O)c1cc(Br)cc2c1N(C(=O)C1CC1)CC2", "inhibition": "2.07% (inactive)"},
      {"smiles": "NC(=O)c1ccccc1NC(=O)c1ccccc1F", "inhibition": "1.67% (inactive)"},
      {"smiles": "COc1ccc(C)c2sc(=NC(=O)c3ccc(C#N)cc3)n(C)c12", "inhibition": "1.85% (inactive)"},
      {"smiles": "COc1ccc2c(c1)CCc1c(C(=O)Nc3c(C)n(C)n(-c4ccccc4)c3=O)noc1-2", "inhibition": "34.3% (active)"},
      {"smiles": "COc1ccc(C2C(C#N)=C(N)Oc3n[nH]c(C)c32)cc1CN1CCN(c2ccc(F)cc2)CC1", "note": "(stereo unspecified)", "inhibition": "-3.59% (inactive)"},
      {"smiles": "O=C(Cn1nc(Cc2cccnc2)c2ccccc2c1=O)NCC1COc2ccccc2O1", "note": "(stereo unspecified)", "inhibition": "8.5% (inactive)"},
      {"smiles": "CCOC(=O)c1ccc(NC(=O)CS(=O)(=O)c2cn(CC)c3ccccc23)cc1", "inhibition": "29.3% (active)"},
      {"smiles": "COc1ccc(Cl)cc1NC(=O)C1CC(=O)N(c2ccc(F)cc2)C1", "note": "(stereo unspecified)", "inhibition": "8.25% (inactive)"},
      {"smiles": "C[C@H](NC(=O)NCCc1ccccc1)C(=O)O", "inhibition": "2.02% (inactive)"},
      {"smiles": "Cc1cc2c(cc1C)NC(c1ccccn1)C1=C(CC(C)(C)CC1=O)N2", "note": "(stereo unspecified)", "inhibition": "9.5% (inactive)"},
      {"smiles": "Cc1nnc(SCC(=O)NCCOc2ccc(Cl)cc2)n1-c1ccccc1", "inhibition": "6.24% (inactive)"},
      {"smiles": "O=C1N(Cc2ccc3c(c2)OCO3)c2ccccc2C1(O)c1c[nH]c2ccccc12", "note": "(stereo unspecified)", "inhibition": "1.27% (inactive)"},
      {"smiles": "COc1ccc(N2C(=O)C3CCCN3C2c2cccc(OC)c2)cc1", "note": "(stereo unspecified)", "inhibition": "-5.7% (inactive)"},
      {"smiles": "O=C(c1ccco1)N1CCN(C(=O)C2CC(c3ccc(F)cc3)=NO2)CC1", "note": "(stereo unspecified)", "inhibition": "2.3% (inactive)"},
      {"smiles": "CCC(C)n1[nH]c(=O)cc1N", "note": "(stereo unspecified)", "inhibition": "0.53% (inactive)"},
      {"smiles": "CCN(CC(=O)Nc1ccc2c(c1)OCCO2)Cc1cc(=O)oc2cc(C)c(C)cc12", "inhibition": "1.52% (inactive)"},
      {"smiles": "COc1ccc(-c2nc(CS(=O)CC(=O)N3CCc4ccccc4C3)c(C)o2)cc1", "note": "(stereo unspecified)", "inhibition": "2.91% (inactive)"},
      {"smiles": "COc1ccc(C2CC(c3ccccc3)Nc3ncnn32)cc1", "note": "(stereo unspecified)", "inhibition": "-0.07% (inactive)"},
      {"smiles": "Cc1c(C(=O)OCC(=O)N(CCC#N)c2ccccc2)oc2c1ccc1ccccc12", "inhibition": "10.9% (inactive)"},
      {"smiles": "COc1ncnc2c1N=C1CC(C)(C)CC(N)=C1S2", "inhibition": "-6.43% (inactive)"},
      {"smiles": "Cc1nn(Cc2ccc(Cl)c(Cl)c2)c(C)c1NC(=O)c1cc(C2CC2)on1", "inhibition": "-8.5% (inactive)"},
      {"smiles": "O=C(NC1CCCCC1)c1ccc2c(=O)n(CC3CCCO3)c(=O)[nH]c2c1", "note": "(stereo unspecified)", "inhibition": "-1.31% (inactive)"},
      {"smiles": "COCC(=O)Nc1nnc(COc2ccccc2)s1", "inhibition": "-21.9% (inactive)"},
      {"smiles": "CCc1nc2oc3ccccc3c(=O)c2c(=O)n1Cc1ccc(OC)cc1", "inhibition": "-20.5% (inactive)"}
    ]}
  ]
}
